FBA Mtb inh – inhibitors of M. tuberculosis fructose-bisphosphate aldolase; P9WQA3; purified M. tuberculosis FBA, fluorescence read-out; inhibition, % at 1 µM; 360,000 compounds, 2.3% hits; AID 588726; in the data active means inhibition above about 27%;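 further: 0% = vehicle and 100% = reference inhibitor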
Rv3671c protease – inhibitors of M. tuberculosis serine protease Rv3671c. P9WHR9. inhibition, % at 5.96 µM. 320,000 compounds, 0.048% hits; in the data active means inhibition above about 38%;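 further: extracellular domain of Rv3671c used as enzyme; 0% = enzyme with DMSO and 100% = no enzyme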
FadD28 binding – M. tuberculosis FadD28 bisubstrate binding inhibition | FadD28 bisubstrate probe binding, fluorescence polarization | inhibition, % at 12.5 µM | 360,000 compounds, 0.22% hits | AID 588549; in the data active means inhibition above about 8.5%, passing the limit was not always enough; inconclusive means no clear call, values can overlap the other calls
GDH-TPI inh – counter-screen for M. tuberculosis FBA inhibitors: GDH-TPI coupled enzymes. inhibition, % at 4.8 µM. 360,000 compounds, 1.2% hits. AID 588335. GDH-TPI coupled enzyme counterscreen, NADH absorbance; in the data active means inhibition above about 30%;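 further: 0% = DMSO wells and 100% = wells lacking the enzyme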
Mtb UGM inh – inhibitors of M. tuberculosis UDP-galactopyranose mutase; purified UGM, fluorescence polarization probe displacement; 320,000 compounds, 0.06% hits; AID 504406; P9WIQ1; inhibition, % at 10 µM; in the data active means inhibition above about 10%, passing the limit was not always enough; inconclusive means no clear call, values can overlap the other calls
Target sequence (P9WIQ1 whole entry, looked up): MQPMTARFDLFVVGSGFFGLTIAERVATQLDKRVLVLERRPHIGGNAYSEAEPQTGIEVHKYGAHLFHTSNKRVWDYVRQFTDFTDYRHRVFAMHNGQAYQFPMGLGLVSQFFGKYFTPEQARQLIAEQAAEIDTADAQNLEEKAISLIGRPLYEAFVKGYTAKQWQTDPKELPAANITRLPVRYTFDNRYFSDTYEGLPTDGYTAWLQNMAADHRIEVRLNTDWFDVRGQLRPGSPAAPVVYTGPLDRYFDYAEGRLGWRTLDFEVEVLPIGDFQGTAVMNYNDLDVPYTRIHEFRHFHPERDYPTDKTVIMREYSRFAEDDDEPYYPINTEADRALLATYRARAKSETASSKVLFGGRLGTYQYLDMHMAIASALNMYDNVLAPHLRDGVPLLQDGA
Mtb betalactam – beta-lactam sensitization of Mtb H37Rv; inhibition, % at 25 µM; M. tuberculosis H37Rv growth with meropenem, percent inhibition; 330,000 compounds, 0.27% hits; call rule not given here;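 further: growth measured after seven days incubation then overnight dye step; 0% = bacteria only wells and 100% = bacteria with antibiotic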
* = called active by the depositor; ? = inconclusive; / = not tested or not shown; + = active, no number. Only some compounds are listed: those with a hit (about 3.7% of all), similar ones and a draw of the others.

SMILES | FBA Mtb inh | Rv3671c protease | FadD28 binding | GDH-TPI inh | Mtb UGM inh | Mtb betalactam
Nc1ncc(C(=O)O)c(-c2ccccc2)n1 | 1 | / | 1 | 9 | / | /
COc1ccc(NC(=O)CNc2cc(C)ccc2C)cc1S(=O)(=O)N1CCOCC1 | -2 | 0 | / | -6 | / | 3
COc1ccc(C(=O)NCC(=O)N/N=C/C(C)=C/c2ccco2)cc1OC | -2 | -6 | -1 | 41* | 2 | 95
Fc1cccc(CSc2ncnc3c2ncn3C2CCCCO2)c1 (stereo not drawn) | 2 | / | 1 | -3 | / | /
Cc1ccsc1C(=O)N1CCC1(C)C(=O)Nc1ccc2c(c1)OCCO2 (stereo not drawn) | -2 | / | -2 | 0 | / | /
COc1ccc(NC(=O)Nc2ccc3c(c2)C(=O)N([C@H](C)CO)C[C@H](C)[C@@H](CN(C)S(=O)(=O)c2ccc(OC)cc2)O3)cc1 | 3 | 3 | 9.4* | 6 | 1 | 3
CN(C)CCNC(=O)c1ccccc1-c1cc2ccccc2c(=O)o1 | 1 | / | -3 | 3 | -3 | 0
COc1ccccc1N1C(=O)NC(=O)/C(=C/c2ccc([N+](=O)[O-])s2)C1=O | / | -9 | / | / | 3 | 100
COc1ccccc1C(=O)NCCNc1nc2cc(C)cc(C)c2cc1C#N | 5 | -3 | -2 | 10 | 3 | 7
O=C(Nc1ccc(C(O)c2ccccc2)cc1)[C@H]1C[C@H](O)[C@@H](CO)O1 (stereo partly drawn) | 2 | / | -1 | -4 | / | /
O=C(NC1CC1)c1cc2ccccc2o1 | 3 | 1 | -2 | -4 | -4 | -9
Cc1c(C)c2c(OCC(=O)N[C@@H](CC(C)C)C(=O)O)cc3c(c2oc1=O)CCC(C)(C)O3 | + | / | -1 | 18 | 0 | 2
O=C1CS/C(=N/N=C/c2ccco2)N1Cc1ccc(F)cc1 | -1 | 10 | -3 | 38* | 2 | 0
O=C(c1cc2c(s1)-c1ccccc1OC2)N1CCN(c2ccccc2)CC1 | 15 | 4 | 0 | 24 | 1 | -5
C=CCOc1ccc(C=NNc2ccc(S(=O)(=O)Nc3ccccc3C(=O)O)cc2[N+](=O)[O-])cc1OC | 1 | 27 | 32* | 10 | 1 | 4
COCCn1c(C)cc(/C=N/NC(=O)c2cccnc2)c1C | -1 | -1 | -1 | 7 | 1 | -3
N#CC1=C(N)C2=C(N3CCCCC3)CCCC2C1(C#N)C#N (stereo not drawn) | -3 | 8 | 46* | 15 | 1 | 7
Cc1ccc(OCC(=O)N/N=C/C=C/c2ccco2)c(Br)c1 | 2 | / | 1 | 34* | / | /
O=C(Cc1ccc(Br)cc1)c1ccc(O)cc1O | -4 | 2 | 0 | 41* | -1 | 7
COc1ccc(/C=N/NC(=O)c2ccc3c(c2)OCO3)c(C(=O)O)c1OC | 1 | 1 | -2 | 33* | 1 | 3
COc1c(N)c2ccccc2[nH]c1=O | 6 | -4 | -2 | 4 | 1 | -16
c1ccc2c(c1)C1=NCCN1c1ccccc1-2 | 73* | / | -2 | 8 | / | /
CCCCc1nnc(NC(=O)c2ccc(OCc3c(C)noc3C)cc2)s1 | 3 | / | 0 | 10 | / | /
Clc1cccc(-c2ccnc3nc(-n4cccc4)nn23)c1 | 11 | 0 | -3 | 6 | -2 | 9
Cc1ccc(C([O-])=C(C(=S)NCc2ccccc2)[n+]2cccc(CO)c2)cc1[N+](=O)[O-] | 3 | / | -1 | 6 | / | /
SMILES | FBA Mtb inh | Rv3671c protease | FadD28 binding | GDH-TPI inh | Mtb UGM inh | Mtb betalactam
c1ccc(-c2oc3ncnc(NCCCn4ccnc4)c3c2-c2ccccc2)cc1 | 51* | -1 | -15 | 6 | -2 | 97
Cc1oc(-c2ccccc2)nc1C(=O)OCC(=O)NCc1ccccc1 | 6 | 1 | / | 3 | -3 | -1
CN(C)c1ccc(/C=N/NC(=O)CCC(=O)NCc2ccccc2)cc1 | 23 | -1 | -3 | 32* | 0 | 3
CSc1nnc(N2C(=O)C(O)=C(C(=O)c3ccc(C)o3)C2c2ccc(C)cc2)s1 (stereo not drawn) | 1 | -3 | -3 | 11 | 3 | 0
CCN1CCN(Cc2c(O)ccc3c2O/C(=C\C=C\c2ccccc2OC)C3=O)CC1 | -4 | -1 | 0 | 15 | 0 | 72
COc1ccc(/C=N/NC(=O)c2ccc(Cn3cc([N+](=O)[O-])cn3)o2)cc1O | 0 | -2 | -3 | 37* | 1 | 5
Cc1ccc(C)n1-c1nccc(-c2ccco2)n1 | 158* | 1 | 0 | 6 | / | 2
CC1(C(=O)NS(=O)(=O)c2cccc(F)c2)CCN1C(=O)C1(c2ccc(Cl)cc2)CCC1 (stereo not drawn) | -2 | / | -4 | 7 | / | /

Compound activity: PubChem BioAssay, several laboratories
